Experimental findings from article PMC7826789 (International Journal of Molecular Sciences, 2021) are described below.

On to `Cc1ccc(-c2cc(-c3c[nH]nc3-c3ccccn3)ccn2)cc1` [GW684088], for which the Kinases covered result with TGFBR1 is listed as “TGFBR1”. The same measure, in the same setting: as for `COc1cc(-c2cncc(-c3cnn(C4CCNCC4)c3)c2)cc(OC)c1OC` [K05908], the entry is “TGFBR1”. For `CCn1cc(-c2ccnc3[nH]c(-c4cccc(CN(C)C)c4)cc23)c(-c2ccc(NC(=O)N(C)C)cc2)n1` [GSK1070916], the Kinases covered entry with TIE2 is “TIE2”.

Take `CCS(=O)(=O)c1ccc(OC)c(Nc2ncc(-c3cccc(OC)c3)o2)c1` [GW580509X]: in the assay with TNK1, the Kinases covered result is reported as “TNK1”. In the case of `COc1cc(N2CCN(C)CC2)ccc1Nc1ncc2c(n1)N(C)c1ccccc1C(=O)N2` [XMD8-87], the Kinases covered result with TNK2 is on record as “TNK2”. As to `CNS(=O)(=O)c1ccc(N(C)C)c(Nc2ncnc3cc(OC)c(OC)cc23)c1` [GSK114], the Kinases covered result is listed as “TNNI3K” in the assay on TNNI3K and “ZAK” in the assay on ZAK. `CC(=O)c1c(C)c2cnc(Nc3ccc(N4CCNCC4)cn3)nc2n(C2CCCC2)c1=O` [PFE-PKIS 32]: the Kinases covered result in the assay with TTK was “TTK”.

Consider `CCS(=O)(=O)c1ccc(OC)c(Nc2ncc(-c3cccc(F)c3)o2)c1` [GW621970X], for which the Kinases covered result with YES is listed as “YES”. `CCCS(=O)(=O)Nc1ccc(F)c(-n2cc(-c3cncc(OC)c3)nn2)c1F` [BI00865461]: the Kinases covered result in the assay on ZAK is recorded as “ZAK”. In the case of `NC(=O)c1cccnc1COc1cc(-c2ccc(N3CCOCC3)nc2)cc2ncccc12` [BI01125081], in the assay with ZAP70, the Kinases covered entry is “ZAP70”. `O=C1Nc2ccc(I)cc2C1=Cc1cc(Br)c(O)c(Br)c1` [GW305074X]: in the assay with cRAF, the Kinases covered result was “cRAF”. As to `CCn1c(-c2nonc2N)nc2cncc(CNC3CCNCC3)c21` [SB-747651A], the Kinases covered result with p70S6K is “p70S6K”.
